Experimental data published in PubChem BioAssay (Tox21).
Results filed as inconclusive are left out. Values without a mark were called inactive. The call rests on the fitted dose curve; in most records, active means well fitted cell-killing curve with a large enough effect in the repeat runs; inconclusive means weak or mixed curves, or effect the other way; inactive means no such curve, though single readings can be large or run the other way.

Assay: qHTS assay to identify small molecule agonists of the RXR signaling pathway - cell viability counter screen (AID 1159529); further: nearly all actives have a fitted effect of over 50% in size
Settings: RXR-alpha-bla HEK293T viability, CellTiter-Glo, 16 h; series mostly up to 76.8 µM; activity change, negative = cytotoxicity: at the top concentration
Excerpt: National Center for Advancing Translational Sciences [NCATS]
NIH Chemical Genomics Center [NCGC]
U.S. Environmental Protection Agency [EPA]
National Institutes of Environmental Health Sciences [NIEHS]
National Toxicology Program [NTP]
U.S. Food and Drug Administration [FDA]
The Retinoid X receptor (RXR), a nuclear hormone receptor expressed in liver, spleen, placenta, epidermis, central nervous system. These receptors are able to form homo and heterodimers with other nuclear receptors and due to this heterodimerizing ability, RXR functions as master regulators producing diverse physiological effects. Three subtypes of RXR exist; alpha, beta and gamma. Retinoid X receptor alpha (RXR-alpha) has potential roles in metabolic signaling pathways, skin alopecia, dermal cysts, cardiac development, insulin sensitization etc. Therefore screening environmental chemicals on RXR-alpha signaling can be used for the studies focused on such therapeutic applications. For quantification of RXR-alpha ligands signaling, GeneBLAzer RXR alpha-UAS-bla HEK 293T (Life Technologies, Carlsbad, CA) cells containing a beta-lactamase reporter-gene under control of Retinoid X receptor-alpha response element were used to screen Tox21 10K library. The cytotoxicity of the Tox21 compound library against the RXR-alpha HEK 293T cell line was tested in parallel by measuring cell viability using CellTiter-Glo assay (Promega Corporation, Madison, WI) in the same wells.
Tox21 Assay Protocol Summary:
RXR-alpha HEK 293T cells were dispensed at 2,000 cells/6 uL of assay medium containing 2% charcoal-stripped FBS using a Multidrop Combi (ThermoFisher Scientific, Waltham, MA) dispenser. The assay was performed in black wall/clear-bottom 1536-well plates (Greiner Bio-One North America Inc. Monroe, NC). Tetraoctyl ammonium bromide was used as a positive control in the cytotoxicity screen. After the assay plates were incubated at 37 C and 5% CO2 for 5 hr, 23 nL of compounds dissolved in DMSO, positive control or DMSO only were transferred to the assay plate by a Pintool station (Kalypsys, San Diego, CA). The assay plates were incubated at 37 C and 5% CO2 for 16 hr. One uL of LiveBLAzer B/G FRET substrate (Life Technologies) was added using a Flying Reagent Dispenser (FRD) (Aurora Discovery, San Diego, CA) and the plates were incubated at room temperature for 2 hr. Fluorescence intensity (405 nm excitation, 460/530 nm emission) was measured using an Envision plate reader (PerkinElmer, Shelton, CT). For cytotoxicity, 4 uL/well of CellTiter-Glo reagent was added into the assay plates using an FRD. After 30 min incubation at room temperature, the luminescence intensity was measured using a ViewLux plate reader (PerkinElmer).
On the % scale 0 is the no-effect control and ±100 the full control effect.

Going from CCOP(=S)(OCC)SCCl to CCOC(=O)CCl, the “activity change, negative = cytotoxicity” value falls from 1.74% to -2.23%.

First: C=C(Cl)CCl
Second: CC(C)(C)C(=O)Cl
The “activity change, negative = cytotoxicity” value of the first is lower: -1.28% for the first, 2.63% for the second.

First: ClC(Cl)(Cl)Cl
Second: C#CC(C)(C)O
The “activity change, negative = cytotoxicity” value of the first is lower: -0.822% for the first, 4.87% for the second.

Going from O=C(O)c1c(Cl)ccc2cc(Cl)cnc12 to CCOC(=O)COc1ccc(Cl)cc1Cl, the “activity change, negative = cytotoxicity” value falls from 14.7% to -21.6%.

First: C/C=C/CC#N
Second: COC1=CC(=O)O[C@@H](/C=C/c2ccccc2)C1
The “activity change, negative = cytotoxicity” value of the first is higher: 2.36% for the first, -11.9% for the second.

First: CCCOc1nn(C(=O)NS(=O)(=O)c2ccccc2C(=O)OC)c(=O)n1C
Second: COC(=O)c1ccccc1CS(=O)(=O)NC(=O)Nc1nc(OC)cc(OC)n1
The “activity change, negative = cytotoxicity” value of the first is higher: 5.24% for the first, 1.07% for the second.

First: Oc1ccc2c3c1O[C@H]1[C@@H](O)C=C[C@H]4[C@@H](C2)NCC[C@@]341
Second: CN(C)CCc1c[nH]c2cccc(OP(=O)(O)O)c12
The “activity change, negative = cytotoxicity” value of the first is lower: 5.16% for the first, 17.6% for the second.

Compared with O=C(Cl)OCc1ccccc1, O=C(Cl)c1ccccc1 is lower in “activity change, negative = cytotoxicity” value: 4.92% for the first, 3.12% for the second.

Compared with O=C/C=C/c1ccco1, OP(O)c1ccccc1 is lower in “activity change, negative = cytotoxicity” value: 8.93% for the first, 6.74% for the second.

Going from CNC(=O)O/N=C(/CSC)C(C)(C)C to CCCC(C)(COC(N)=O)COC(N)=O, the “activity change, negative = cytotoxicity” value falls from -3.14% to -8.6%.

Going from CC(C)c1ccc(O)cc1 to COC(=O)c1ccc(CBr)cc1, the “activity change, negative = cytotoxicity” value falls from 11.9% to 3.87%.

First: CON(C)C(=O)Nc1ccc(Br)cc1
Second: CN=CNc1ccc(C)cc1C
The “activity change, negative = cytotoxicity” value of the first is lower: 3.73% for the first, 6.07% for the second.

First: Nc1c(Cl)c(F)nc(OCC(=O)O)c1Cl
Second: CN1COCN(Cc2cnc(Cl)s2)/C1=N\[N+](=O)[O-]
The “activity change, negative = cytotoxicity” value of the first is lower: -8.9% for the first, 4.59% for the second.

Compared with [P]#[In], O=S1(=O)OCCO1 is lower in “activity change, negative = cytotoxicity” value: 8.23% for the first, 5.27% for the second.

For Cc1ccc2c(c1)C1CN(C)CCC1N2 (stereo not given), the activity change, negative = cytotoxicity was -17.4% [at 15.8 µM].

Going from CCOC(=O)CC(SP(=S)(OC)OC)C(=O)OCC (stereo not given) to CN(C)C(=O)Oc1cc(OC(=O)N(C)C)cc(C(O)CNC(C)(C)C)c1 (stereo not given), the “activity change, negative = cytotoxicity” value rises from -5.26% [at 35.3 µM] to -1.05% [at 35.3 µM].

Compared with CCC(C(N)=O)N1CCCC1=O (stereo not given), C=C(C)[C@H]1CN[C@H](C(=O)O)[C@H]1CC(=O)O is higher in “activity change, negative = cytotoxicity” value: -3.62% [at 35.3 µM] for the first, 0.952% [at 35.3 µM] for the second.

First: COc1cccc([C@@]2(O)CCCC[C@@H]2CN(C)C)c1
Second: O=c1[nH]c2ccccc2n1C1CCNCC1
The “activity change, negative = cytotoxicity” value of the first is higher: -3.43% [at 35.3 µM] for the first, -7% [at 35.3 µM] for the second.

Compared with N[C@@H]1C[C@H]1c1ccccc1, CCN(CCO)CCn1c(Cc2ccccc2)nc2c1c(=O)n(C)c(=O)n2C is lower in “activity change, negative = cytotoxicity” value: 2.15% [at 35.3 µM] for the first, 0.715% [at 35.3 µM] for the second.

Compared with CC1=C2[C@H]3OC(=O)[C@@H](C)[C@@H]3CC[C@@]2(C)C=CC1=O, Cn1c(CCCC(=O)O)nc2cc(N(CCCl)CCCl)ccc21 is higher in “activity change, negative = cytotoxicity” value: -3.47% [at 35.3 µM] for the first, 5.52% [at 35.3 µM] for the second.

In the case of N#CN, the “activity change, negative = cytotoxicity” value is reported as -8.1% [at 200 µM].
